Laboratory results published in PubChem BioAssay (NCI).
The panel holds about 83,000 compounds, 20% with a hit somewhere; the sample as a whole holds those more often.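 Method: cells in 96-well plates; compound added at one concentration; 48 h incubation; percent growth measured; values under 10 scored active.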 Active and inactive are the calls of the source.

Key:
Assay in all cases: NCI-60 one-dose screen, 48 h (100 = growth as untreated, 0 = no growth, -100 = all killed)
Conditions in all cases: 10 µM unless noted
NCI-H23 lung = system: NCI-H23 lung
NCI-H226 lung = system: NCI-H226 lung
NCI-H322M lung = system: NCI-H322M lung
HOP-62 NSCLC = system: HOP-62 NSCLC
NCI-H460 lung = system: NCI-H460 lung
HOP-92 NSCLC = system: HOP-92 NSCLC
NCI-H522 lung = system: NCI-H522 lung
A549/ATCC NSCLC = system: A549/ATCC NSCLC
786-0 renal = system: 786-0 renal
COLO 205 colon = system: COLO 205 colon
DU-145 prostate = system: DU-145 prostate
K-562 leukemia = system: K-562 leukemia
MALME-3M melanoma = system: MALME-3M melanoma
MDA-MB-231 breast = system: MDA-MB-231 breast
RXF 393 renal = system: RXF 393 renal
SF-268 CNS = system: SF-268 CNS
SF-295 CNS = system: SF-295 CNS
SF-539 CNS = system: SF-539 CNS
UACC-257 melanoma = system: UACC-257 melanoma
M14 melanoma = system: M14 melanoma

Measured: growth

CC1(C)OC2[C@@H](CNC(=O)NC(=O)NC(=O)CI)O[C@@H](n3cnc4c(NC(=O)Nc5ccccc5)ncnc43)[C@H]2O1 (stereo not given in full)
inactive: NCI-H23 lung 57.7% | NCI-H226 lung 97.1% | NCI-H322M lung 103% | HOP-62 NSCLC 78% | NCI-H460 lung 93.1% | A549/ATCC NSCLC 94.9% | COLO 205 colon 51.7% | DU-145 prostate 105% | MDA-MB-231 breast 58.4% | RXF 393 renal 54.9% | SF-268 CNS 73.4% | SF-295 CNS 84.6% | SF-539 CNS 27.2% | UACC-257 melanoma 94.7% | M14 melanoma 69.4%
active: HOP-92 NSCLC -63.2% | NCI-H522 lung -76% | 786-0 renal -77.9% | K-562 leukemia 4.48% | MALME-3M melanoma -61.1%

CCCCCCCCCCCCCCNC(=O)Nc1ccc(Cl)c(Cl)c1
active: NCI-H23 lung -0.614% | HOP-92 NSCLC 9.28% | NCI-H522 lung -7%
inactive: NCI-H226 lung 18.5% | NCI-H322M lung 108% | HOP-62 NSCLC 56.6% | NCI-H460 lung 86.6% | A549/ATCC NSCLC 77.8% | 786-0 renal 12.3% | COLO 205 colon 31.7% | DU-145 prostate 40.1% | K-562 leukemia 100% | MALME-3M melanoma 22.2% | MDA-MB-231 breast 27.7% | RXF 393 renal 24.4% | SF-268 CNS 46% | SF-295 CNS 18.6% | SF-539 CNS 51.1% | UACC-257 melanoma 41.4% | M14 melanoma 49.2%

O=[N+]([O-])c1cccc(/C=C/c2ccc3ccccc3n2)c1
inactive: NCI-H23 lung 85.8% | NCI-H226 lung 82.9% | NCI-H322M lung 74.3% | HOP-62 NSCLC 55.5% | NCI-H460 lung 77.1% | HOP-92 NSCLC 66.6% | NCI-H522 lung 47.5% | A549/ATCC NSCLC 79.5% | 786-0 renal 70.4% | COLO 205 colon 91.7% | DU-145 prostate 71.4% | K-562 leukemia 94.7% | MALME-3M melanoma 68.5% | MDA-MB-231 breast 45.7% | RXF 393 renal 62.1% | SF-268 CNS 72.9% | SF-295 CNS 53.2% | SF-539 CNS 78.1% | UACC-257 melanoma 74.8% | M14 melanoma 82.3%

C[C@]12CCc3nc(Nc4ccccc4)sc3C1=CC[C@@H]1[C@@H]2CC[C@]2(C)/C(=N/NC(N)=S)CC[C@@H]12
inactive: NCI-H23 lung 59.7% | NCI-H226 lung 15.6% | NCI-H322M lung 81.9% | HOP-62 NSCLC 68.2% | NCI-H460 lung 70.3% | HOP-92 NSCLC 85.4% | NCI-H522 lung 32.5% | A549/ATCC NSCLC 43.1% | COLO 205 colon 58.1% | DU-145 prostate 36.3% | MALME-3M melanoma 69.5% | MDA-MB-231 breast 56.3% | SF-268 CNS 49.3% | SF-295 CNS 21.2% | SF-539 CNS 37.3% | UACC-257 melanoma 67.9% | M14 melanoma 73.1%
active: 786-0 renal -49.8% | K-562 leukemia 9.46% | RXF 393 renal -8.56%

Nc1ccc(NC(=O)c2ccccc2)c2c1C(=O)c1ccccc1C2=O
inactive: NCI-H23 lung 96.1% | NCI-H226 lung 89.5% | NCI-H322M lung 99.1% | HOP-62 NSCLC 107% | NCI-H460 lung 104% | HOP-92 NSCLC 80.2% | NCI-H522 lung 111% | A549/ATCC NSCLC 97% | 786-0 renal 103% | COLO 205 colon 109% | DU-145 prostate 98.5% | K-562 leukemia 105% | MALME-3M melanoma 89.5% | MDA-MB-231 breast 94.7% | RXF 393 renal 106% | SF-268 CNS 99.3% | SF-295 CNS 105% | SF-539 CNS 103% | UACC-257 melanoma 88.8% | M14 melanoma 100%

CC1(C)CC[C@]2(C(N)=O)CC[C@]3(C)C(=CC[C@@H]4[C@@]5(C)C/C(=C/c6ccncc6)C(=O)C(C)(C)[C@@H]5CC[C@]43C)[C@@H]2C1
active: NCI-H23 lung -34.4% [100 µM] | NCI-H226 lung -48.3% [100 µM] | NCI-H322M lung -100% [100 µM] | HOP-62 NSCLC -63.3% [100 µM] | NCI-H460 lung -48.9% [100 µM] | HOP-92 NSCLC -64.7% [100 µM] | NCI-H522 lung -67.4% [100 µM] | A549/ATCC NSCLC -54.2% [100 µM] | 786-0 renal -41.2% [100 µM] | COLO 205 colon -55.3% [100 µM] | DU-145 prostate -36.4% [100 µM] | K-562 leukemia 3.83% [100 µM] | MALME-3M melanoma -84.9% [100 µM] | MDA-MB-231 breast -75% [100 µM] | RXF 393 renal -52.5% [100 µM] | SF-268 CNS -37.2% [100 µM] | SF-295 CNS -64.4% [100 µM] | SF-539 CNS -68.1% [100 µM] | UACC-257 melanoma -58.6% [100 µM] | M14 melanoma -24.4% [100 µM]

CN(C)c1cc(NN=C(c2ccc(O)cc2)c2ccc(O)cc2)c([N+](=O)[O-])cc1[N+](=O)[O-]
inactive: NCI-H23 lung 41% | NCI-H226 lung 98.7% | NCI-H322M lung 117% | HOP-62 NSCLC 58% | NCI-H460 lung 30.4% | HOP-92 NSCLC 73% | A549/ATCC NSCLC 13.2% | 786-0 renal 16.7% | COLO 205 colon 89.5% | DU-145 prostate 96.8% | K-562 leukemia 118% | MALME-3M melanoma 153% | MDA-MB-231 breast 81.8% | SF-268 CNS 81.5% | SF-295 CNS 79.3% | SF-539 CNS 74.9% | UACC-257 melanoma 25.1% | M14 melanoma 48.2%
active: NCI-H522 lung 1.73% | RXF 393 renal 0.652%

COC(=O)[C@]12CCC(C)(C)C[C@H]1C1=CC[C@@H]3[C@@]4(C)C/C(=C/c5cccnc5)C(=O)C(C)(C)[C@@H]4CC[C@@]3(C)[C@]1(C)CC2
active: NCI-H23 lung -40.6% [100 µM] | NCI-H226 lung -51.7% [100 µM] | NCI-H322M lung -13.4% [100 µM] | HOP-62 NSCLC -19.3% [100 µM] | NCI-H460 lung -39.3% [100 µM] | HOP-92 NSCLC -61.5% [100 µM] | NCI-H522 lung -72.9% [100 µM] | A549/ATCC NSCLC 0.0781% [100 µM] | 786-0 renal -29.1% [100 µM] | COLO 205 colon -46.2% [100 µM] | DU-145 prostate 7.21% [100 µM] | K-562 leukemia 5.39% [100 µM] | MALME-3M melanoma -79.7% [100 µM] | MDA-MB-231 breast -55.7% [100 µM] | RXF 393 renal -76.5% [100 µM] | SF-268 CNS -5.3% [100 µM] | SF-295 CNS -29.8% [100 µM] | SF-539 CNS -76.6% [100 µM] | UACC-257 melanoma -29.2% [100 µM] | M14 melanoma -49.8% [100 µM]
